Compounds without any hit were thinned out: in the full panel of roughly 83,000, 20% have a hit.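 The endpoint reported here, percent growth, reads 100 for growth as untreated, 0 for no net growth and -100 for all cells dead.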 The source made the active and inactive calls. Rule for the calls: active = growth percent below 10; inactive = the rest.
What was measured:
Assay in all cases: NCI-60 one-dose screen, 48 h (100 = growth as untreated, 0 = no growth, -100 = all killed)
Conditions in all cases: 10 µM unless noted
HCT-15 colon = system: HCT-15 colon
HT29 colon = system: HT29 colon
SNB-75 CNS = system: SNB-75 CNS
SNB-19 CNS = system: SNB-19 CNS
PC-3 prostate = system: PC-3 prostate
SK-MEL-5 melanoma = system: SK-MEL-5 melanoma
UACC-62 melanoma = system: UACC-62 melanoma
LOX IMVI melanoma = system: LOX IMVI melanoma
SK-MEL-28 melanoma = system: SK-MEL-28 melanoma

Measured: growth

COc1cc2cc(COc3nccc(-c4ccc(Cl)cc4)n3)c(=O)[nH]c2cc1OC
active: HT29 colon -7.34%
inactive: HCT-15 colon 63.6% | SNB-75 CNS 91.6% | SNB-19 CNS 77.1% | PC-3 prostate 71.4% | SK-MEL-5 melanoma 77.2% | UACC-62 melanoma 92.3% | LOX IMVI melanoma 54.7% | SK-MEL-28 melanoma 40.3%

CSc1nc(NCCO)c(C#N)c(-c2cccc(N)c2)n1
inactive: HCT-15 colon 98.1% | HT29 colon 108% | SNB-75 CNS 58.5% | SNB-19 CNS 96% | PC-3 prostate 94.7% | SK-MEL-5 melanoma 96.5% | UACC-62 melanoma 94.8% | LOX IMVI melanoma 93.5% | SK-MEL-28 melanoma 116%

CCCCCCCCCCCCN1CCCC(C)C1 (stereo not given)
inactive: HCT-15 colon 61.8% | HT29 colon 24% | SNB-75 CNS 73.4% | SNB-19 CNS 101% | PC-3 prostate 67.4% | SK-MEL-5 melanoma 68.4% | UACC-62 melanoma 108% | LOX IMVI melanoma 56.4% | SK-MEL-28 melanoma 90%

COc1cc(OC)c(/C=C/c2cc[n+](C)c3ccccc23)c(OC)c1
inactive: HCT-15 colon 90.9% | SNB-19 CNS 26.4% | PC-3 prostate 16.5% | UACC-62 melanoma 12.7% | SK-MEL-28 melanoma 24.8%
active: HT29 colon 0.813% | SNB-75 CNS -13.8% | SK-MEL-5 melanoma -47.2% | LOX IMVI melanoma -74.2%

Cc1cc(Nc2nc(N3CCNCC3)nc3ccccc23)n[nH]1
active: SNB-75 CNS -16.6%
inactive: HCT-15 colon 70.5% | HT29 colon 82.1% | SNB-19 CNS 101% | PC-3 prostate 80.8% | SK-MEL-5 melanoma 95.8% | UACC-62 melanoma 74.6% | LOX IMVI melanoma 88.6% | SK-MEL-28 melanoma 86%
